This excerpt belongs to a sample that is enriched for hits.
ST2 inh: blocks human ST2 binding to IL-33; inhibition, % for hits at 17 µM; hit rate 2.3% among 78,000; Q01638; AID 1259354; AlphaLISA ST2-Fc/biotin-IL-33 interaction, 1 h; in the data active = inhibition above about 30%
Target sequence (Q01638 whole entry, looked up): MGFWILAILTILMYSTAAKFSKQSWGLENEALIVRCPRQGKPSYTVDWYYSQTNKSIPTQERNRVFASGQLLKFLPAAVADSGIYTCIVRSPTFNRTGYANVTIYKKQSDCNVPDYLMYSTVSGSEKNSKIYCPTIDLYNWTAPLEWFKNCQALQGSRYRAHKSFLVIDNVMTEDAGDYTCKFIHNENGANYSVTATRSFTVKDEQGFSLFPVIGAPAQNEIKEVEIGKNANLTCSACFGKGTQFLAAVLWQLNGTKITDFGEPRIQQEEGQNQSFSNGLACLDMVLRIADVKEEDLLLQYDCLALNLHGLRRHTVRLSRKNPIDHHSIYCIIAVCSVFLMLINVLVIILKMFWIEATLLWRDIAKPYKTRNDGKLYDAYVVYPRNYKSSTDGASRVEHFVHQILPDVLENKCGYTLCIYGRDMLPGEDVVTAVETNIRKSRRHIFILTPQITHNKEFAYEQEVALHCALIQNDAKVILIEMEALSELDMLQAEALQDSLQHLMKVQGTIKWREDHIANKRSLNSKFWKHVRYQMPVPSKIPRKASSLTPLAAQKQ
Starred values were filed as active, the others as inactive; ! = not confirmed by another sample.

Screening Cc1oc(N=Cc2cn(Cc3ccccc3)c3ccccc23)c(C#N)c1C returned ST2 inh 46%*.
COc1ccc(CCn2nc(C(=O)NC3CC3)c3c2CCN(C(=O)C2Cc4ccccc4O2)C3)cc1 (stereo not drawn) was read as ST2 inh inactive.
Screening O=C(Cn1cnc2c(cnn2-c2ccc(Cl)cc2)c1=O)NCc1ccco1 returned ST2 inh inactive.
For O=C1NC(c2ccccc2)C(=C(O)c2ccc(Br)cc2)C1=O (stereo not drawn) the results were ST2 inh inactive.
CC1=C(C(=O)Nc2ccccc2)C(c2ccncc2)n2ncnc2N1 (stereo not drawn) was read as ST2 inh inactive.
For CS(=O)(=O)NCCNCC(=O)Nc1ccc(Cl)cc1F the results were ST2 inh inactive.
`CCn1cc(C(=O)NCCN2CCCC2)c(=O)c2cc(S(=O)(=O)N3CCCC3)ccc21` gave ST2 inh inactive.
For O=C(COc1ccc([N+](=O)[O-])cc1)Nc1sc2c(c1C(=O)NCc1ccco1)CCCC2 the results were ST2 inh inactive.
`Oc1ccccc1CN1C[C@H](O)C[C@H]1c1nc(-c2ccc3c(c2)OCO3)no1` gave ST2 inh inactive.
Screening CC1=NN(c2ccc(Cl)c(Cl)c2)C(=O)/C1=C/c1cc([N+](=O)[O-])ccc1O returned ST2 inh inactive.
Cc1ccc(C(C)CCN2CCC(n3nccc3NC(=O)C3CCCC3)CC2)o1 (stereo not drawn) was read as ST2 inh inactive.
COc1ccccc1NC(=O)c1ccc(OCc2ccccc2)cc1 was read as ST2 inh inactive.
`Cc1cc(C)c(NC(=O)C(C)C)c(C)c1` gave ST2 inh inactive.
Screening COC1(C#CC(=O)c2ccc([N+](=O)[O-])cc2)CCCCC1 returned ST2 inh 61%*.
O=C(Cc1ccc(Cl)cc1)Nc1ccc([N+](=O)[O-])cc1Cl was read as ST2 inh inactive.
CC(C)NC(=O)C1CCC(Cn2c(=O)c3sccc3n(CC(=O)NC3CCCC3)c2=O)CC1 (stereo not drawn) was read as ST2 inh inactive.
NC(=O)c1c(NC(=O)c2cc(-c3ccc(Br)cc3)on2)sc2c1CCCC2 was read as ST2 inh inactive.
For O=[N+]([O-])c1ccccc1CN1CCN(c2ccccn2)CC1 the results were ST2 inh inactive.
O=c1[nH]c(SCc2nc3ccc([N+](=O)[O-])cc3[nH]2)nc2ccccc12 was read as ST2 inh inactive.
COc1cc(C(=O)N2CCCN(C)C3(CCN(C)CC3)C2)nc(OC)n1 was read as ST2 inh 33%*.
For O=c1[nH]c2ccccc2nc1Cc1ccccc1[N+](=O)[O-] the results were ST2 inh inactive.
Screening O=C1Nc2ccccc2N(O)N1c1ccc([N+](=O)[O-])cc1 returned ST2 inh inactive.
For O=C(CSc1nc2ccccc2c(=O)n1CCc1ccccc1)NCc1ccco1 the results were ST2 inh inactive.
Screening CC(C)C1NC(=O)CNC(=O)C2CCCN2C(=O)C(Cc2c[nH]c3ccccc23)NC(=O)CNC(=O)C(C(O)c2ccc(O)cc2)NC(=O)CNC1=O (stereo not drawn) returned ST2 inh inactive.
Screening COc1ccccc1-c1ccnc(N[C@H]2CO[C@H]3[C@@H]2OC[C@@H]3NC(=O)C2CCCCC2)n1 returned ST2 inh inactive.
Screening COc1ccc(OC)c(S(=O)(=O)NC2CCCC(C)C2C)c1 (stereo not drawn) returned ST2 inh inactive.
For Cc1ccc(C)c(NS(C)(=O)=O)c1 the results were ST2 inh inactive.
O=C1OC(c2cccc(F)c2)=N/C1=C/c1ccc(-c2ccccc2[N+](=O)[O-])o1 was read as ST2 inh inactive.
Screening O=C(Nc1nnc(-c2ccc(F)cc2)o1)c1ccc(S(=O)(=O)N2CCCCC2)cc1 returned ST2 inh inactive.
CC(C)=Cc1oc2c(Cl)cc(Cl)cc2c1N1CCOCC1 was read as ST2 inh 30%*.
`COc1ccc(C2CC(c3cccs3)=NN2C(=O)CSc2c[nH]c3ccccc23)cc1` (stereo not drawn) gave ST2 inh inactive.
`COC(=O)[C@@H]1C[C@@H](NC(=O)c2ccc3c(c2)nnn3C)CN1C` gave ST2 inh inactive.
Screening O=C(Nc1ccc(Cc2ccncc2)cc1)c1ccc([N+](=O)[O-])cc1Cl returned ST2 inh inactive.
Screening CC1NC(=O)NC1CCCCC(=O)O (stereo not drawn) returned ST2 inh 46%*.
N=Nc1[nH]c(N)c2ccccc12 was read as ST2 inh 46%*.
`CC(=O)N[C@@H]1C[C@H](Cc2ccccc2)O[C@H](/C=C/c2ccccc2)C1` gave ST2 inh inactive.
Screening O=[N+]([O-])c1cccc(C=Nc2ccccc2Cl)c1O returned ST2 inh inactive.
Screening CCCCOC(=O)c1ccc(OC(=O)c2ccncc2)cc1 returned ST2 inh inactive.
COc1cc(OC)c(OC)cc1CN1CCN(c2ccc(F)cc2)CC1 was read as ST2 inh inactive.
Cc1ccccc1Cn1c(=O)n(CCCC(=O)NCc2ccco2)c(=O)c2sccc21 was read as ST2 inh 33%*!.
`COc1ccc(C2(CNC(=O)c3ccc([N+](=O)[O-])cc3)CCCC2)cc1` gave ST2 inh inactive.
For CCC1CCCCN1S(=O)(=O)c1ccc(C(=O)Nc2nnc(CSC)o2)cc1 (stereo not drawn) the results were ST2 inh inactive.
CC1CCc2cc(F)ccc2N1S(=O)(=O)c1ccc([N+](=O)[O-])cc1 (stereo not drawn) was read as ST2 inh 36%*.
`Cc1ccc(C2c3nc[nH]c3CCN2Cc2cc(C)ccc2O)cc1` (stereo not drawn) gave ST2 inh inactive.
For COc1ccc(Nc2ncnc3c2cnn3-c2ccccc2)cc1Cl the results were ST2 inh inactive.
Screening O=C(CN1CCCN(Cc2cccc(F)c2)S1(=O)=O)Nc1cccc(Cl)c1 returned ST2 inh inactive.
For CCOc1ccc(C2(C)CC(=O)NC2=O)cc1 (stereo not drawn) the results were ST2 inh inactive.
`Cc1nsc(NC(=O)N2CCC(C(O)c3cccs3)CC2)n1` (stereo not drawn) gave ST2 inh inactive.
For CC(=O)N1CCC(C(=O)NCCc2csc(C(C)C)n2)CC1 the results were ST2 inh inactive.
O=C1OCC(=O)N(Cc2ccccc2Cl)C1c1ccc(F)cc1 (stereo not drawn) was read as ST2 inh inactive.
Screening COc1ccccc1-n1cc2c([N+](=O)[O-])cc([N+](=O)[O-])cc2n1 returned ST2 inh 35%*.
`O=C(COC(=O)c1cccc(Br)c1)c1ccc(Br)cc1` gave ST2 inh inactive.
`COc1ccc(OC)c(S(=O)(=O)Nc2ccccc2)c1` gave ST2 inh inactive.
`COc1cccc2c1NC(C)(C)C=C2C` gave ST2 inh 46%*.
COCc1cn([C@H]2CO[C@H]3[C@@H]2OC[C@H]3OC(=O)Nc2ccc(C(C)=O)cc2)nn1 was read as ST2 inh inactive.
For C#CC(C)(O)CCc1c(C)cc(OC)c(C)c1C (stereo not drawn) the results were ST2 inh inactive.
`CN(C)c1oc(-c2ccccc2)nc1S(=O)(=O)c1ccccc1` gave ST2 inh inactive.
For Cc1ccc2cc(C3(O)CCN(C(=O)COc4cccnc4)CC3)ccc2n1 the results were ST2 inh inactive.
For CCOc1ccc2c3c(c(=O)oc2c1)CCC3 the results were ST2 inh inactive.

Screening data (PubChem)
